Sampled rows, rich in hits. Any-hit rate of the full collection: about 2.6%.
HIF-2a block: HIF-2a inhibition. AID 624352. hit rate 0.72% among 360,000. inhibition, % at 18.8 µM. 786-0 RCC cells HIF-2a reporter, luciferase luminescence, overnight;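 active = inhibition of the luminescence signal of 40% or more relative to plate controls, in a single-dose primary screen at 18.75 µM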
Shn3 inh set2: inhibitors of Schnurri-3 3'UTR reporter in osteoblasts; Clone20 osteoblast Shn3 3'UTR firefly luciferase, 24 h; inhibition, % at 12.5 µM; hit rate 0.52% among 360,000;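 active = mean inhibition of at least 75% with every replicate also reaching 75%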;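 also: 0% = median of neutral control wells and 100% = pilot-screen positive control compound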
Peg3 prom inh: reduces Peg3 promoter-driven luciferase expression in HeLa | HeLa PEG-Prom luciferase reporter, luminescence, overnight | inhibition, % at 20 µM | hit rate 1.7% among 360,000 | AID 588405;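 active = inhibition of at least 50% at 20 µM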
CF NFkB block: cystic fibrosis NF-kB activation inhibition | AID 588850 | hit rate 0.86% among 360,000 | inhibition, % at 5 µM | KKLEB NF-kB-GFP reporter, PAF-induced, GFP fluorescence overnight;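 active = at least 50% inhibition at 5 µM, scaled per plate between neutral and stimulator controls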;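 also: PAF is a Pseudomonas aeruginosa culture filtrate used as stimulus; plate controls were PAF-stimulated DMSO wells for no effect and unstimulated DMSO wells for full effect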
KKLEB tox: reduces viability of KKLEB cystic fibrosis airway cells; KKLEB CF airway cells viability, ATPlite luminescence, overnight; active compounds read low; cells stimulated with P. aeruginosa culture filtrate; activity change (cytotoxicity), % at 5 µM; hit rate 0.36% among 360,000; AID 602141;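 active = corrected activity change at or below -50% at 5 µM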
The depositor's hits bear a star; x = no result given.

SMILES | HIF-2a block | Shn3 inh set2 | Peg3 prom inh | CF NFkB block | KKLEB tox
O=C(Nc1ccc(-c2nc3ccccc3[nH]2)cc1)c1ccc2c(c1)OCO2 | -2.5 | 36.6 | 64.4* | 38.6 | -33.9
C=CCn1cc(CN2CCC(C(=O)Nc3cccc(-c4cccc(Cl)c4)c3)CC2)c(C)n1 | 9.4 | 14.3 | -109.3 | 15.3 | -7.0
O=C(CCN1C(=O)/C(=C/c2ccccc2)SC1=S)NNC(=O)c1ccncc1 | 12.9 | -8.8 | 0.8 | 7.4 | 6.5
CCc1nnc(NC(=O)CSc2ccc(-c3nc4ccc(C)cc4[nH]3)cn2)s1 | -153.2 | -1.5 | -258.9 | 12.1 | -42.0
Cc1cccc(C(=O)OCC(=O)NCc2cccs2)c1 | 4.5 | -3.2 | -12.3 | -3.8 | 4.7
Cc1cc([N+](=O)[O-])ccc1NC(=O)c1ccco1 | 9.6 | -23.2 | 1.8 | -10.4 | 4.1
COc1cc(NC(=O)c2cccc(NC3=NC4CS(=O)(=O)CC4S3)c2)cc(OC)c1OC (stereo not drawn) | 6.3 | -41.0 | 9.0 | -0.1 | -8.1
COc1ccc(-c2cc3c(=O)n(CC(=O)NCCCN4CCC(Cc5ccccc5)CC4)ncn3n2)cc1 | -5.8 | 69.9 | 96.0* | 23.6 | -61.9*
CN(C)c1ccc(/C=C(/NC(=O)c2ccccc2)C(=O)NCCCn2ccnc2)cc1 | -6.5 | -3.7 | -14.2 | 21.5 | 9.5
O=[N+]([O-])c1ccc(OCc2n[nH]c(=S)n2-c2ccccc2)cc1 | 23.1 | 3.4 | 16.4 | -15.5 | 2.2
CCOc1ccc(C(=O)Nc2cc(C)ccn2)cc1 | 5.5 | 10.6 | 37.5 | 7.8 | -56.7*
COc1ccc(CNCCC(c2ccc(F)cc2)c2ccc(OC)cc2)cc1 (stereo not drawn) | 3.3 | 47.3 | 75.6* | 9.8 | -6.6
O=C(NC(=S)Nc1cccc(NC(=S)NC(=O)c2ccccc2)c1)c1ccccc1 | -128.2 | -24.8 | -165.8 | 11.8 | 1.5
Cc1ccc(N2C(=O)C3C4C=CC(CC4)C3C2=O)cc1[N+](=O)[O-] (stereo not drawn) | 3.9 | 10.9 | 2.7 | -6.1 | 2.2
Cc1ccc(CCC(=O)Nc2ccc(CC(=O)O)cc2)o1 | 11.8 | -63.7 | 6.1 | -7.3 | 6.6
COc1ccc(C(=O)Nc2ccccc2C(=O)NCc2cccnc2)cc1OC | 1.8 | -3.0 | 13.7 | 8.2 | 0.0
O=C(CCN1CCc2ccccc2CC1)c1ccc2c(c1)OCCO2 | 16.5 | 44.4 | 105.8* | 9.6 | 3.9
COc1cc(C(=O)NC2CCCc3c2cnn3-c2ccccc2F)cc(OC)c1OC (stereo not drawn) | 10.7 | 89.4* | 13.4 | -9.6 | -1.0
CC(C)(C)c1ccc(-c2n[nH]c(=S)n2/N=C/c2ccncc2)cc1 | -64.5 | -15.7 | -74.5 | 43.3 | -5.0
CN(C)CCCNc1nc2cc(-c3ccc(F)cc3)sc2c(=O)n1C | -41.1 | 14.7 | 90.4* | -4.1 | -6.9
O=C(NNc1ccccc1)C(=O)NNS(=O)(=O)c1ccc(CCCl)cc1 | 9.7 | 85.8* | 10.3 | -1.5 | 2.6
C[C@]12CCC(=O)C=C1CC[C@@H]1[C@@H]2CC[C@@]2(C)[C@H]1CC[C@]2(O)C(=O)CO | 9.0 | 29.3 | -10.5 | 22.1 | -3.0
C[C@H](CO)N1C[C@H](C)[C@@H](CN(C)S(=O)(=O)c2ccccc2)Oc2ccc(NC(=O)Nc3ccc4c(c3)OCO4)cc2C1=O | 6.1 | 1.1 | 8.6 | 7.0 | -6.9
COc1cc(C2c3cc4c(cc3C(OC3OC5COC(c6cccs6)OC5C(O)C3O)C3COC(=O)C23)OCO4)cc(OC)c1O (stereo not drawn) | 6.9 | 93.6* | 21.4 | 33.0 | 10.3
COc1ccc(C(CCNC(C)c2ccccc2)c2ccc(F)cc2)cc1 (stereo not drawn) | -17.0 | 74.9 | 107.3* | -6.2 | 0.2
SMILES | HIF-2a block | Shn3 inh set2 | Peg3 prom inh | CF NFkB block | KKLEB tox
COc1cc(-c2cc(-c3ccccc3)nc(SCC(=O)O)c2C#N)cc(OC)c1OC | 11.4 | -10.4 | 11.9 | -25.4 | 7.8
O=C(CN1CC(=O)Oc2ccccc21)OCC(=O)c1ccccc1 | 17.9 | 13.1 | 58.5* | 50.1* | -58.8*
CCOC(=O)[C@@H]1[C@H]2COc3ccc(Br)cc3[C@@H]2N2C(=O)N(c3ccc(F)cc3)C(=O)[C@]12C | 6.9 | 1.9 | 6.5 | -11.8 | 1.2
Cc1cccc(N2CCN(C(=O)c3ccc(CS(=O)(=O)c4ccccc4C)o3)CC2C)c1 (stereo not drawn) | 20.4 | 18.1 | 52.1* | 53.1* | -11.3
CCc1nc(Nc2ccc3c(c2)OCCO3)c2oc3ccccc3c2n1 | -79.5 | -1.6 | 69.2* | -18.0 | -7.7
COc1cc(/C=N\NC(=O)c2ccc(-c3ccccc3)cc2)cc(Br)c1O | -10.6 | 13.1 | -54.1 | 64.9* | -0.6
CCOc1ccc(-n2c(C)cc(C(=O)CCl)c2C)cc1 | 19.6 | 77.4 | 111.5* | 40.8 | -26.9
COc1ccc(S(=O)(=O)N2CCN(c3ncccn3)CC2)cc1OC | 11.2 | 0.1 | 26.5 | 4.5 | 1.1
CN[C@@H]1CC[C@H](c2ccc(Cl)c(Cl)c2)c2ccccc21 | -8.1 | 19.3 | 91.2* | 13.0 | x
Cc1cccc(N2CCN(S(=O)(=O)c3c(C(=O)N4CCCCC4)c(C)n(C)c3C)CC2)c1C | 6.8 | -13.8 | -0.5 | -10.0 | 4.1
CNc1nc(NCc2ccccc2)c2ccccc2n1 | 8.7 | 34.9 | -0.6 | -22.3 | -0.9
CCC(C)[C@H]1CNC(=S)N1CCc1cc(C(F)(F)F)cc(C(F)(F)F)c1 (stereo partly drawn) | 8.8 | 97.1* | -1.9 | 20.3 | -0.1
CC(=O)OCC(=O)Nc1ccc([N+](=O)[O-])cc1Cl | 9.8 | 7.9 | 2.6 | -23.4 | -0.9
CCCc1ccc(NS(=O)(=O)c2c(C)oc(C)c2C(=O)OC)cc1 | 4.7 | 11.4 | 5.8 | -4.2 | -9.6
COC1(OC)C(/C=C/c2ccc(Cl)cc2)C(C#N)(C#N)C1(OC)OC (stereo not drawn) | 13.3 | 18.1 | 62.9* | 56.9* | -60.3*
CCCCOc1ccc(N(CC(=O)NC2CCCCC2)C(=O)CCC(=O)Nc2ccccn2)cc1 | 6.8 | 6.6 | 18.0 | 6.7 | 1.1
Cc1nc([N+](=O)[O-])c(Br)n1CC(=O)c1ccc2ccccc2c1 | 10.8 | 95.0* | 47.0 | 63.7* | -51.8*
CC(Sc1nnc(C2CC2)n1C1CC1)C(=O)Nc1cccc(S(=O)(=O)N(C)C)c1 (stereo not drawn) | 10.7 | -7.5 | 13.4 | 0.7 | -5.8
CCCCn1c(=N)n(CC(O)COc2ccc(C)cc2)c2ccccc21 (stereo not drawn) | 0.0 | 77.5 | 72.3* | -7.6 | -6.3
Cc1cc(NC2=CC(=O)C(=O)c3ccccc32)no1 | -119.0 | -4.8 | -9.6 | 86.1* | -42.4
COc1cc(CNC(C)c2ccccc2)cc(Br)c1OCc1ccc(F)cc1 (stereo not drawn) | 16.4 | 21.1 | 58.8* | 39.7 | -29.0
Cc1nn(CC(=O)NCCCN2CCC(N3CCCCC3)CC2)c(=O)c2cc(-c3ccccc3)nn12 | 5.0 | 9.1 | 77.9* | -7.1 | -8.4
CCOc1cc(/C=C2/C(=O)ON=C2C)ccc1OCc1ccc(F)cc1 | -1.2 | 56.8 | 65.0* | -13.0 | 7.8
Nc1nc(N)c2cc(Sc3cccc(C(F)(F)F)c3)ccc2n1 | 26.6 | 84.4 | 106.6* | 37.5 | -18.4
Cc1ccc(OC(=O)c2sc(Cl)nc2C)cc1C | 1.2 | -9.7 | 18.9 | 5.5 | -7.4

Assay outcomes: PubChem BioAssay, several laboratories
